These results are taken from PubChem BioAssay (EPA / NIEHS).

A word on the AC50: it is the concentration giving half of the maximal activity seen.

In test [1] the target is Paired box protein Pax-6 (Homo sapiens) (UniProt P26367). Description: ATG_Pax6_CIS: Attagene CIS-FACTORIAL HepG2 Assay for human Paired Box 6 (PAX6) (AID 2282956). To be noted: HepG2 CIS-FACTORIAL PAX6 reporter transcription, RNA readout; actives raise or lower the signal. The gist of the method:
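Read-out is reporter transcript level, measured by RT-PCR with fluorescent primer extension and capillary electrophoresis after 24 h dosing of transfected HepG2 cells. Activity in either direction fitted relative to DMSO control.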

Test [2] in a line: ATG_PXRE_CIS: Attagene CIS-FACTORIAL HepG2 Assay for human Pregnane X Receptor Element (PXRE) (AID 2282957). Particulars: HepG2 Attagene CIS-FACTORIAL PXRE reporter, mRNA; actives raise or lower the signal. The gist of the method: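 Fluorescent capillary electrophoresis of amplified reporter cDNA gave the signal, collected 24 h after dosing HepG2 cells that held transfected cis-element reporter constructs.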

Test [3] in a line: ATG_PPRE_CIS: Attagene CIS-FACTORIAL HepG2 Assay for human Peroxisome Proliferator-activated Response Element (PPRE) (AID 2282958). Particulars: HepG2 PPRE cis-element reporter, Attagene transcription factor profiling; actives raise or lower the signal. The method in brief: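 Transcript-level reporter induction in transfected HepG2 cells after 24 h chemical exposure, quantified by fluorescence from RT-PCR products separated by capillary electrophoresis.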

Test [4] in a line: ATG_RORE_CIS: Attagene CIS-FACTORIAL HepG2 Assay for human RAR-related Orphan Receptor Element (RORE) (AID 2282959). To be noted: HepG2 Attagene cis-factorial RORE reporter, mRNA; actives raise or lower the signal. The gist of the method: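 Multiplexed reporter assay measuring mRNA induction from a cis promoter element in transiently transfected HepG2 cells after 24 h treatment. Detection via RT-PCR and capillary electrophoresis fluorescence; DMSO serves as baseline.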

Test [5] is described as follows: ATG_Sox_CIS: Attagene CIS-FACTORIAL HepG2 Assay for human SRY-box transcription factor (SOX) (AID 2282960). To be noted: HepG2 Attagene cis-factorial SOX reporter, mRNA; actives raise or lower the signal. The gist of the method: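 Cells were transfected with reporter constructs under cis-regulatory promoters, then exposed to chemicals for 24 h. Reporter transcripts were quantified by fluorescence after RT-PCR and capillary electrophoresis; activity was fitted in both directions against DMSO.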

For test [6], the target named is Transcription factor Sp1 (Homo sapiens) (UniProt P08047). Description: ATG_Sp1_CIS: Attagene CIS-FACTORIAL HepG2 Assay for human Specificity Protein 1 (Sp1) (AID 2282961). To be noted: HepG2 Sp1 cis-reporter transcription, actives raise or lower the signal. The method in brief: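 Measures mRNA induction of an Sp1-linked reporter in HepG2 cells 24 h post-dosing. Multiplexed reporters read by RT-PCR and capillary electrophoresis; DMSO serves as negative control and baseline.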
Sequence of Transcription factor Sp1 (Homo sapiens) (P08047 whole entry, looked up): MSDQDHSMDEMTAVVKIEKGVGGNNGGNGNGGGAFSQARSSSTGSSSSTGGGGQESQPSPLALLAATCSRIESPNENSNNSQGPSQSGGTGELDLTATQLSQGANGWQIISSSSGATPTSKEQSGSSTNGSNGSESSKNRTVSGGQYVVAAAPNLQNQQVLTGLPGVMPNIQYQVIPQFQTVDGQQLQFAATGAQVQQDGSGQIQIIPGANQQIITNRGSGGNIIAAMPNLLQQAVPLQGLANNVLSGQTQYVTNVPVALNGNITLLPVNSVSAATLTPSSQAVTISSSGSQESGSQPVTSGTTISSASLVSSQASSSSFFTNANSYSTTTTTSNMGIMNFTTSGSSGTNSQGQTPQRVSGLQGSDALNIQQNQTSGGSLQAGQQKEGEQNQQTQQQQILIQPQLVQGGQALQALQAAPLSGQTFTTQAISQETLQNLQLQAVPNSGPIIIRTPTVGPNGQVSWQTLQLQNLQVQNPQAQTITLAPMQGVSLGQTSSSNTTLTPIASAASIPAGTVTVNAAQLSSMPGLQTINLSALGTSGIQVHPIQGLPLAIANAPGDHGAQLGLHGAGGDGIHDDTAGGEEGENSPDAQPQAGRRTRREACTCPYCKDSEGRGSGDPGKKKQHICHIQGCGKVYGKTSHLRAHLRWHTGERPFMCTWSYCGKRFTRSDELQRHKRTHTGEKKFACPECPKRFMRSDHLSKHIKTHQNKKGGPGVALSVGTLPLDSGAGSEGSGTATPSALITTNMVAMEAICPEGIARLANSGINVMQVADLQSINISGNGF

Test [7] is described as follows: ATG_SREBP_CIS: Attagene CIS-FACTORIAL HepG2 Assay for human Sterol Regulatory Element Binding (SREBP) (AID 2282962). To be noted: HepG2 Attagene cis-factorial SREBP reporter, mRNA; actives raise or lower the signal. The method in brief: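 Endogenous SREBP activity read as cis-element-driven reporter transcript in transiently transfected HepG2, 24 h post-dosing; quantified via RT-PCR plus capillary electrophoresis of fluorescent fragments. Gain or loss of signal fitted relative to DMSO baseline.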

Test [8] concerns the target Signal transducer and activator of transcription 3 (Homo sapiens) (UniProt P40763). Description: ATG_STAT3_CIS: Attagene CIS-FACTORIAL HepG2 Assay for human Signal Transducer and Activator of Transcription 3 (STAT3) (AID 2282963). To be noted: HepG2, Attagene cis-factorial STAT3 reporter transcription; actives raise or lower the signal. The method in brief:
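Readout: fluorescent reporter mRNA fragments resolved by capillary electrophoresis. Setup: HepG2 transfected with MRTUs reporting endogenous transcription-factor activity, dosed 24 h. Gain or loss of signal fitted bidirectionally against DMSO control.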

Test [9] in a line: ATG_TA_CIS: Attagene CIS-FACTORIAL HepG2 Assay for human TA Basal Promoter (AID 2282964). Particulars: HepG2 Attagene CIS-factorial TA basal promoter reporter; actives raise or lower the signal. The method in brief: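 Transfected HepG2, 24 h compound exposure; RNA → RT-PCR → FAM primer extension → HpaI cut → CE fluorescence. Gain/loss-of-signal fitted against DMSO negative control. Background-control readout.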

Test [10] is described as follows: ATG_TCF_b_cat_CIS: Attagene CIS-FACTORIAL HepG2 Assay for human T-Cell-Factor with beta-catenin (TCF/b-cat) (AID 2282965). To be noted: HepG2 TCF/beta-catenin cis-reporter transcription, actives raise or lower the signal. The method in brief:
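HepG2, transient MRTU transfection, cis-element-driven reporters (endogenous TFs). 24 h compound exposure. Readout: reporter mRNA by RT-PCR + 6-FAM primer extension, HpaI digest, capillary electrophoresis. Gain/loss fit vs DMSO baseline.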

The nature of test [11]: ATG_TAL_CIS: Attagene CIS-FACTORIAL HepG2 Assay for human TAL Basal Promoter (AID 2282966).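 Also: background control endpoint measuring basal TAL promoter reporter mRNA not a specific factor.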 To be noted: HepG2 Attagene cis-factorial TAL promoter reporter; actives raise or lower the signal. The method in brief:
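Transiently transfected HepG2 (cis-regulated reporter units), 24 h treatment, mRNA read by fluorescent CE after RT-PCR; bidirectional fit, DMSO baseline.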

A short description of test [12]: ATG_TGFb_CIS: Attagene CIS-FACTORIAL HepG2 Assay for human Transforming Growth Factor (TGF) (AID 2282967). To be noted: HepG2 Attagene CIS TGFb reporter, mRNA transcription; actives raise or lower the signal. The method in brief:
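Readout: fluorescently labeled reporter cDNA fragments resolved by capillary electrophoresis after RT-PCR. Transfected HepG2 cells dosed for 24 h; endogenous TF activity at TGFB1-linked cis element; gain or loss fitted relative to DMSO.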

Test [13] is described as follows: ATG_VDRE_CIS: Attagene CIS-FACTORIAL HepG2 Assay for human Vitamin D Receptor Element (VDRE) (AID 2282968). To be noted: HepG2 VDRE cis-reporter transcription, actives raise or lower the signal. The method in brief: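 Transient MRTU transfection of HepG2, 24 h compound exposure. Readout: reporter transcripts via RT-PCR and capillary electrophoresis, fluorescence. Bidirectional fit vs DMSO.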

Test [14] deals with Steroid hormone receptor ERR1 (Homo sapiens) (UniProt P11474). The test is described as follows: ATG_ERRa_TRANS: Attagene TRANS-FACTORIAL HepG2 Assay for human Estrogen-Related Receptor alpha (ERRa) (AID 2282971; active = hit-call score of the fitted dose curve at least 0.9, where 1 is the maximum). Particulars: HepG2 Attagene TRANS reporter, ERRa transactivation. The method in brief: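 HepG2 cells transiently transfected with multiplexed GAL4-UAS reporter units reading chimeric ERRa-Gal4 activity; 24 h compound exposure. Reporter mRNA measured by RT-PCR, 6-FAM labelling, HpaI digest and capillary electrophoresis; gain of signal fitted versus DMSO baseline.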
Sequence of Steroid hormone receptor ERR1 (Homo sapiens) (P11474 whole entry, looked up, the tested form may be a part): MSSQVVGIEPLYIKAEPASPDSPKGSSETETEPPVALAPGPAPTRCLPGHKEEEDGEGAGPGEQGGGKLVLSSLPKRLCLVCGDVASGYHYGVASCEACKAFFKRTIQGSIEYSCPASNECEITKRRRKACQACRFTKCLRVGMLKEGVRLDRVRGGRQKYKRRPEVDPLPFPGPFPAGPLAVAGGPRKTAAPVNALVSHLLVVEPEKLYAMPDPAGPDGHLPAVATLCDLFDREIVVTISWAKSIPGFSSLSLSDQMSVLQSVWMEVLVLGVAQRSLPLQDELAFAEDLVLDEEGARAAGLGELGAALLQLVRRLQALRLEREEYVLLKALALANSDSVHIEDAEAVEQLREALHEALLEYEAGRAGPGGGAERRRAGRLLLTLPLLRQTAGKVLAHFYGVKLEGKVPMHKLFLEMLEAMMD

The target of test [15] is X-box-binding protein 1 (Homo sapiens) (UniProt P17861). The test is described as follows: ATG_Xbp1_CIS: Attagene CIS-FACTORIAL HepG2 Assay for human X-box Binding Protein 1 (XBP1) (AID 2282972). Particulars: HepG2 XBP1 cis-element reporter, Attagene multiplex; actives raise or lower the signal. The method in brief:
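Reporter transcripts were quantified by RT-PCR with fluorescent primer extension and capillary electrophoresis after 24 h chemical exposure. Cells: transiently transfected HepG2 carrying cis-regulated reporter constructs; data fitted bidirectionally relative to DMSO.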

The nature of test [16]: ATG_M_19_TRANS: Attagene TRANS-FACTORIAL HepG2 Assay for M19 Transcription Factor (Internal Marker) (AID 2282974; active = hit-call score of the fitted dose curve at least 0.9, where 1 is the maximum). Particulars: HepG2 Attagene TRANS-FACTORIAL M19 internal marker reporter. The gist of the method:
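After transfection of HepG2 with GAL4-UAS-driven reporter constructs, cells are dosed for 24 h. Total RNA is reverse-transcribed, reporter sequences PCR-amplified and labelled, then HpaI-digested and sized by capillary electrophoresis.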

Test [17] addresses Estrogen-related receptor gamma (Homo sapiens) (UniProt P62508). Description: ATG_ERRg_TRANS: Attagene TRANS-FACTORIAL HepG2 Assay for human Estrogen-Related Receptor gamma (ERRg) (AID 2282977; active = hit-call score of the fitted dose curve at least 0.9, where 1 is the maximum;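 also: hits increase reporter signal over DMSO so potencies reflect activators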). To be noted: HepG2 Attagene TRANS reporter, ERRg transactivation. The method in brief:
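Exogenous NR-Gal4 chimera activity was assessed in HepG2 cells bearing transfected GAL4-UAS reporters. After 24 h dosing, total RNA underwent RT-PCR, fluorescent primer extension and HpaI digestion before capillary electrophoresis, with gain of signal scored against DMSO.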

Test [18] deals with Nuclear receptor subfamily 1 group I member 3 (Homo sapiens) (UniProt Q14994). The test is described as follows: ATG_CAR_TRANS: Attagene TRANS-FACTORIAL HepG2 Assay for human Constitutive Androstane Receptor (CAR) (AID 2282969; active = hit-call score of the fitted dose curve at least 0.9, where 1 is the maximum;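 also: activators raise reporter mRNA above DMSO so AC50 marks induction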). To be noted: HepG2 Attagene TRANS-FACTORIAL CAR reporter. The gist of the method: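 Transiently transfected HepG2, multiplex TRANS reporters (CAR-Gal4 chimera driving GAL4-UAS reporter). 24 h dosing. Readout: reporter transcript by RT-PCR + capillary electrophoresis, fluorescence intensity; positive direction vs DMSO.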
Sequence of Nuclear receptor subfamily 1 group I member 3 (Homo sapiens) (Q14994 whole entry, looked up, the tested form may be a part): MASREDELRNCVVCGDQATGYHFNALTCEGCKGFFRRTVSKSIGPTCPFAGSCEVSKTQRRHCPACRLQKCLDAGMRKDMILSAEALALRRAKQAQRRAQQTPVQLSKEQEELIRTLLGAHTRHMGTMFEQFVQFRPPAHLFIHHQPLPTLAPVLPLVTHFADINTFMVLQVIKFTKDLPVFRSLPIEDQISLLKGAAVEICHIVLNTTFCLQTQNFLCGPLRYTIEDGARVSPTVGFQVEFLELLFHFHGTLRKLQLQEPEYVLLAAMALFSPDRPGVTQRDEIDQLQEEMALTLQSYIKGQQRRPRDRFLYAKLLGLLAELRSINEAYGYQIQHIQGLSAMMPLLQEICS

Test [19] has as its target Estrogen receptor (Homo sapiens) (UniProt P03372). The test is described as follows: ATG_ERa_TRANS: Attagene TRANS-FACTORIAL HepG2 Assay for human Estrogen Receptor alpha (ERa) (AID 2282970; active = hit-call score of the fitted dose curve at least 0.9, where 1 is the maximum). To be noted: HepG2 Attagene TRANS ERa GAL4 reporter, mRNA. The method in brief:
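One of 30 multiplexed endpoints from a HepG2 TRANS system, this one reports ERa-Gal4-driven reporter mRNA. Transcripts were quantified 24 hours post-dosing by fluorescent RT-PCR and capillary electrophoresis, with activity scored as induction over DMSO.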

A short description of test [20]: ATG_GAL4_TRANS: Attagene TRANS-FACTORIAL HepG2 Assay for GAL4 (Internal Marker) (AID 2282976; active = hit-call score of the fitted dose curve at least 0.9, where 1 is the maximum). To be noted: HepG2 Attagene TRANS GAL4 internal marker reporter. The gist of the method: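 HepG2 cells transiently transfected with multiplexed GAL4-UAS reporter constructs were dosed for 24 h. Reporter mRNA was measured by RT-PCR, 6-FAM primer extension, HpaI digestion and capillary electrophoresis, and gain of signal was fitted relative to DMSO.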

Records with an inconclusive call do not appear. Calls of active or inactive are those of the source. The calls were made as follows, unless noted: active = hit-call score of the fitted dose curve at least 0.9, where 1 is the maximum; inactive = score below 0.9.

Sequence of X-box-binding protein 1 (Homo sapiens) (P17861 whole entry, looked up): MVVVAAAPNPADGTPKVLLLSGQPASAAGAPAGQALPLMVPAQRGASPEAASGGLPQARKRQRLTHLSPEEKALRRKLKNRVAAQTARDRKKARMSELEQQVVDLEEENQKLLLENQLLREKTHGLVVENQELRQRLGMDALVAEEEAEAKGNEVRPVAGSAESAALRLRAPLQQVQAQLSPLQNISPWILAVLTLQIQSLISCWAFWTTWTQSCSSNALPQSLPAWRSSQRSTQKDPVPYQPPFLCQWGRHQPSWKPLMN
Sequence of Paired box protein Pax-6 (Homo sapiens) (P26367 whole entry, looked up): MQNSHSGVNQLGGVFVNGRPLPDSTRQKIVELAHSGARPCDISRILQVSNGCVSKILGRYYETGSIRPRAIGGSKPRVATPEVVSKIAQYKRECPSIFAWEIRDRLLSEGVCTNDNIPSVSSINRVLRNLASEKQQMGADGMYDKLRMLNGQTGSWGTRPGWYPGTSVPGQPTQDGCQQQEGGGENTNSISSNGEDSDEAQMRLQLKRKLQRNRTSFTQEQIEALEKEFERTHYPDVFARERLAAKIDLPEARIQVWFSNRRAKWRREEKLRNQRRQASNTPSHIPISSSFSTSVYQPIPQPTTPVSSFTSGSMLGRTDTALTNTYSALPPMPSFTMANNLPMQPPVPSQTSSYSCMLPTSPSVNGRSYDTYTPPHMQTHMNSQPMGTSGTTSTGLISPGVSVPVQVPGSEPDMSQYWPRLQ
Sequence of Signal transducer and activator of transcription 3 (Homo sapiens) (P40763 whole entry, looked up, the tested form may be a part): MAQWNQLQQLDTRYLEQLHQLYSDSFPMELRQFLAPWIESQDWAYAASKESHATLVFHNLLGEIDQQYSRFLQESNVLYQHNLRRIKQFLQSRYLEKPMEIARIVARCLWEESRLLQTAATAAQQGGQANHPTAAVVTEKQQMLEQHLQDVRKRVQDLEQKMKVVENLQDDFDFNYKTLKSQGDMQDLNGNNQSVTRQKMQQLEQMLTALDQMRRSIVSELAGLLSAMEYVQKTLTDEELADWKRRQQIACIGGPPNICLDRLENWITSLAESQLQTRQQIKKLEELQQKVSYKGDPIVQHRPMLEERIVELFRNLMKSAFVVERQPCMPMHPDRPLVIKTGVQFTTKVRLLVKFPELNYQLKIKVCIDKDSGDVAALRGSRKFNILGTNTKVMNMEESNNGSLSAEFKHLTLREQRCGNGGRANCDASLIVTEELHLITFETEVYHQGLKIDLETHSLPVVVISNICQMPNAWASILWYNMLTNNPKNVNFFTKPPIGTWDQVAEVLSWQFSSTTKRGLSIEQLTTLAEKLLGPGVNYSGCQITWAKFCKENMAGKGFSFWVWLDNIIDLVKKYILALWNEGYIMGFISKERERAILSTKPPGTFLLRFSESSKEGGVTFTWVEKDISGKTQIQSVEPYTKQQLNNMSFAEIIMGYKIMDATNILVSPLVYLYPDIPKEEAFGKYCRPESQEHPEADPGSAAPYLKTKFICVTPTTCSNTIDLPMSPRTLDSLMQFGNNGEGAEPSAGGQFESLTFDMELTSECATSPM
Sequence of Estrogen receptor (Homo sapiens) (P03372 whole entry, looked up, the tested form may be a part): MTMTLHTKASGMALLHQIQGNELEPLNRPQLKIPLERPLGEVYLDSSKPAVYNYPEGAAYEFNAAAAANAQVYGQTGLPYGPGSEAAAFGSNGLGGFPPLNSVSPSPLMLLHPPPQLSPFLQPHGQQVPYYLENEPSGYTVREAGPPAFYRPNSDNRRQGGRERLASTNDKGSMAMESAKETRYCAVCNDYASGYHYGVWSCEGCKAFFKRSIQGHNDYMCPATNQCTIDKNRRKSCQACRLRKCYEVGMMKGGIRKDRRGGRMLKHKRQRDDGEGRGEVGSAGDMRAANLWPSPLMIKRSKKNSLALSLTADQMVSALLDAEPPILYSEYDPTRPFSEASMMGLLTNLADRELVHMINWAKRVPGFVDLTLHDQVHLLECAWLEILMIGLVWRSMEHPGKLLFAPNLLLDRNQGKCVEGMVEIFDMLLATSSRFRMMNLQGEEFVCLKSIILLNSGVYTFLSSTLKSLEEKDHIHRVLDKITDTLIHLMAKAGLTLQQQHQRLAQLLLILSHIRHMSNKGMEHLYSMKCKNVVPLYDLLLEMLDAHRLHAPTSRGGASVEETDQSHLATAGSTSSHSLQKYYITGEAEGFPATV
Sequence of Estrogen-related receptor gamma (Homo sapiens) (P62508 whole entry, looked up, the tested form may be a part): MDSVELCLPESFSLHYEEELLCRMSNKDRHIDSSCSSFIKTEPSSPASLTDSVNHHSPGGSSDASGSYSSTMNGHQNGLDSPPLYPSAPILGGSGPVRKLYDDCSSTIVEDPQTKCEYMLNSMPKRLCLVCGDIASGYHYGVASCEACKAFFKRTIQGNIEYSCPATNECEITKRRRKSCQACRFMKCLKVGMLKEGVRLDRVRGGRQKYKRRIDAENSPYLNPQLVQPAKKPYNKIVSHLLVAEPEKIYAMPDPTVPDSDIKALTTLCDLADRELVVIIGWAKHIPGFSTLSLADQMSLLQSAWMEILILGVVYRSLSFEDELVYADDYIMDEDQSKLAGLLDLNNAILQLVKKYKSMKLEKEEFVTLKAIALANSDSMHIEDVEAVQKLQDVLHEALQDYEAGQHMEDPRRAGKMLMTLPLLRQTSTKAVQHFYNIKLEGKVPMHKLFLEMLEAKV

Regarding `NCCCCCCN`, the result in test [1], in [2], in [3], in [4], in [5] and in test [6] was inactive. In addition, the call in test [7], in [8], in test [9], in [10], in [11] and in test [12] was inactive. Further, the outcome in [13], in [14], in test [15], in test [16] and in test [17] was inactive.

For `ClCCCl`, the compound was classed as inactive in test [1], in test [2], in [3], in test [4], in [5] and in [6]. The compound was classed as inactive in test [7], in test [8], in test [9], in test [10], in test [11] and in [12]. Moreover, the outcome in test [13] and in test [18] was inactive.

Turning to `CC(C)=CCO`, the compound was classed as inactive in test [1], in test [3], in [4], in [5], in test [6] and in test [7]. Moreover, the call in test [8], in test [9], in test [10], in test [11], in test [12] and in test [13] was inactive. Besides, the outcome in [19], in [14], in [16] and in test [20] was inactive. Moreover, the AC50 in test [2] is 47.2 µM (active).

Consider `CCc1ccc(C=O)cc1`, for which the outcome in test [1], in test [2], in [3], in test [4], in [5] and in test [6] was inactive. Further, the result in test [7], in [8], in test [9], in [10], in test [11] and in test [12] was inactive. Besides, the compound was called inactive in test [13], in test [18], in test [14], in test [15], in test [16] and in test [17].

For the compound `CC1CCC(C(C)CS)CC1S` (centres undefined), the outcome in test [1], in test [3], in [4], in test [7], in test [8] and in test [9] was inactive. The compound was called inactive in [11], in test [12], in test [13], in test [14], in [15] and in test [16]. The call in test [20] was inactive. Further, the AC50 was 2.54 µM (active) in [2], 52.9 µM (active) in [5], 52.1 µM (active) in [6] and 49.4 µM (active) in [10].

For the compound `C=C(C)C(=O)OCc1ccccc1`, the compound was classed as inactive in test [1], in test [2], in test [3], in test [4], in test [5] and in test [6]. In addition, the result in [7], in [8], in test [9], in [10], in [11] and in test [12] was inactive. Also, the compound was called inactive in [13], in test [19], in test [14], in [15] and in [16].

Consider `Cc1ccc(C(=O)c2cc(O)c(O)c([N+](=O)[O-])c2)cc1`, for which the call in test [1], in [4], in [5], in [6], in [7] and in test [8] was inactive. Moreover, the result in test [9], in test [10], in test [11], in test [12], in test [13] and in [15] was inactive. Moreover, the figures for the AC50 in test [2] and in test [3] were 27.5 µM (active) and 21.8 µM (active), respectively.

Turning to `O=c1[nH]nnc2ccccc12`, the outcome in [1], in test [2], in test [3], in [4], in test [5] and in test [6] was inactive. The outcome in [7], in [8], in test [9], in test [10], in test [11] and in test [12] was inactive. The compound was classed as inactive in test [13], in test [15] and in [16].
